Potency data for 28 molecules are collected here from PubChem BioAssay (NCATS).

Common to all, as to experiment: qHTS profiling for inhibitors of Plasmodium falciparum proliferation (AID 504749); note: nearly all actives have a fitted effect of over 60% in size
Holding throughout (conditions): P. falciparum in erythrocytes, SYBR Green DNA, 72 h; series mostly up to 28.7 µM

One test deals with CP215. In outline: (§1)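 SYBR Green fluorescence of parasite DNA, read after lysis and overnight dark incubation, measured growth over 72 h in erythrocyte culture at 0.3% parasitemia and 2.5% hematocrit. Data normalised to DMSO and 0.29 uM artemisinin, with plate-drift correction.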
Another test concerns CP217. In outline:
as §1

In a further test the test system is CP237. The method, boiled down: as §1
In a further test the test system is CP238. In outline:
as §1

In the next test the test system is CP247. In outline:
as §1

The test system of another test is CP250. In outline: as §1
For the next test, the system named is CP252. In outline:
as §1

In a further test the test system is CP256. The method, boiled down: as §1
For another test, the system named is CP260. The method, boiled down:
as §1

A further test relates to CP262. The method, boiled down: as §1

Molecules are shown by their SMILES. Results filed as inconclusive are left out. Activity calls are given as the source filed them. Calls come from the whole dose curve; as a rule, active = well fitted inhibition curve with a large enough effect; inconclusive = small, poorly fitted or top-dose-only effect; inactive = flat fitted curve, though single readings scatter. Peptide text beside a SMILES is read from it.
Potency is the fitted concentration of half-maximal effect.

With `CCC(=O)NCCC1CCc2ccc3c(c21)CCO3` (stereo not drawn), the Potency result in the test on CP215, in the test on CP217, with CP237, in the test on CP238, in the test on CP247 and in the test with CP250 was “inactive” in each case. The Potency entry with CP252, with CP256, in the test with CP260 and with CP262 was “inactive” in each case.

As for `Cc1cn([C@H]2C[C@H](O)[C@@H](CO)O2)c(=O)[nH]c1=O`, the Potency result in the test with CP215, in the test on CP217, in the test with CP237, in the test with CP238, in the test on CP247 and with CP250 was “inactive” in each case. For the same molecule, the Potency result with CP252, in the test with CP256 and in the test on CP262 was “inactive” each time.

Consider `Cc1cc(C(=O)NNCc2ccccc2)no1`, for which the Potency result in the test on CP215, in the test with CP217, in the test on CP237, in the test on CP238, with CP247 and with CP250 was “inactive” throughout. For the same molecule, the Potency result in the test with CP252, with CP256, in the test with CP260 and in the test with CP262 was “inactive” in each case.

Turning to `CC(=O)N[C@@H](CC(=O)O)C(=O)N[C@@H](CCC(=O)O)C(=O)O` (Ac-Asp-Glu-OH), the Potency entry with CP215, with CP217, with CP237, in the test with CP238, in the test on CP247 and with CP250 was “inactive” throughout. The Potency result in the test with CP252, with CP256, in the test on CP260 and in the test on CP262 was “inactive” each time.

For `CC(C)=O`, the Potency entry in the test with CP215, in the test with CP217, in the test on CP237, in the test on CP238, in the test on CP247 and in the test on CP250 was “inactive” in each case. Besides, the Potency result in the test with CP252, in the test on CP260 and in the test on CP262 was “inactive” throughout.

On to `CCOC(=O)C1=CC2(CC)CCCN3CCc4c(n1c1ccccc41)C32` (stereo not drawn), for which the Potency was 11.2 µM (active) in the test on CP217, 8.91 µM (active) in the test on CP238, 11.2 µM (active) with CP252 and 6.31 µM (active) with CP256.

With `O=S(=O)(O)O`, the Potency result in the test with CP217, with CP237, with CP238, with CP247, in the test with CP250 and in the test with CP252 was “inactive” throughout. Moreover, the Potency entry with CP256, with CP260 and in the test on CP262 was “inactive” each time.

For the molecule `O=C(Nc1ccc(Br)cc1)c1cc(Br)c(Br)s1`, the Potency result in the test with CP250 and in the test with CP262 was “inactive” each time.

Consider `CCOc1ccc2c(c1)C(C)=CC(C)(C)N2`, for which the Potency result in the test with CP217, in the test with CP237, in the test on CP238, in the test on CP247, with CP250 and in the test with CP252 was “inactive” in each case. Further, the Potency entry in the test with CP256, with CP260 and with CP262 was “inactive” throughout.

For `CCCCCCOc1ccc(C(=N)N(CCCC)CCCC)c2ccccc12`, the Potency in the test on CP217 was 7.94 µM (active); with CP237, 11.2 µM (active); in the test on CP247 it was 10 µM (active); in the test with CP250, 8.91 µM (active); in the test with CP252, 10 µM (active); with CP260, 4.47 µM (active).

For `COC(=O)C1=C(C#N)NC(C)=C(C(=O)OC(C)C)C1c1cccc([N+](=O)[O-])c1` (stereo not drawn), the Potency in the test on CP217 is 11.2 µM (active); with CP238 it was 10 µM (active); with CP247, 8.91 µM (active); in the test with CP256, 7.94 µM (active); with CP260, 11.2 µM (active).

Turning to `CN(C)CCCN1c2ccccc2C(C)(C)c2ccccc21`, the Potency result with CP215, with CP217, in the test with CP252, in the test with CP260 and with CP262 was “inactive” each time.

Regarding `CC(=O)Oc1cc(C)c(OC(C)=O)c2ccccc12`, the Potency in the test with CP250 is 7.94 µM (active); in the test with CP256, 10 µM (active); in the test on CP262, 13.5 µM (active).

Take `O=S(=O)(O)c1cc(O)c2c(N=Nc3ccc(Nc4ccccc4)c4c(S(=O)(=O)O)cccc34)cc(S(=O)(=O)O)cc2c1`: the Potency entry in the test on CP237 and in the test with CP238 was “inactive” in each case.

With `O=C(O)c1cc(O)c2c(c1)[O][Bi][O]2`, the Potency result in the test with CP217, in the test on CP237, with CP238, in the test with CP247, with CP250 and in the test with CP252 was “inactive” throughout. In addition, the Potency result in the test with CP256, with CP260 and in the test on CP262 was “inactive” in each case.

Consider `CCCCC(CC)COC(=O)CC(C(=O)OCC(CC)CCCC)S(=O)(=O)O` (stereo not drawn), for which the Potency result with CP215 and with CP262 was “inactive” in each case.

On to `Clc1cc(Cl)c(OCC#CI)cc1Cl`, for which the Potency in the test on CP247 is 7.08 µM (active); with CP250, 11.2 µM (active).

`O=C1CSC2(CCN(CCCN3c4ccccc4Sc4ccc(Cl)cc43)CC2)N1`: the Potency result with CP238, in the test with CP250, in the test on CP256 and in the test with CP262 was “inactive” each time.

In the case of `IC(I)I`, the Potency entry in the test with CP217, in the test with CP237, with CP238, with CP247, in the test on CP250 and with CP252 was “inactive” throughout. For the same molecule, the Potency entry in the test with CP256, with CP260 and in the test with CP262 was “inactive” each time.

Turning to `CCCCCC(CC)COC(=O)CC(C(=O)OCC(CC)CCCC)S(=O)(=O)O` (stereo not drawn), the Potency result in the test on CP217, in the test with CP237, in the test on CP238, in the test with CP250, in the test with CP252 and in the test on CP256 was “inactive” each time. The Potency entry in the test on CP260 was “inactive”. The Potency in the test on CP247 is 11.2 µM (active).

As to `O=C(COc1ccc(Cl)cc1)OCCNC12CC3CC(CC(C3)C1)C2`, the Potency result in the test on CP215, in the test with CP217, in the test with CP238, in the test on CP247, in the test on CP250 and with CP252 was “inactive” throughout. Moreover, the Potency result in the test with CP256, in the test on CP260 and in the test on CP262 was “inactive” each time.

In the case of `COc1cc(-c2ccc(-[n+]3nc(-c4ccccc4)nn3-c3ccc([N+](=O)[O-])cc3)c(OC)c2)ccc1-[n+]1nc(-c2ccccc2)nn1-c1ccc([N+](=O)[O-])cc1`, the Potency was 11.2 µM (active) in the test with CP247, 8.91 µM (active) in the test on CP252 and 12.6 µM (active) with CP260. The Potency result in the test with CP262 was “inactive”.

`CC1=C(/C=C/C(C)=C/C=C/C(C)=C/CO)C(C)(C)CCC1`: the Potency with CP217 and in the test with CP252 was 10 µM (active) each time. Besides, in the test with CP262, the Potency entry was “inactive”.

On to `C#C[C@]1(O)CC[C@H]2[C@@H]3CCC4=CCCC[C@@H]4[C@H]3C(=C)C[C@@]21CC`, for which the Potency entry in the test on CP215, in the test with CP237, in the test with CP260 and in the test with CP262 was “inactive” each time.

As to `CC(C)N=c1cc2n(-c3ccc(Cl)cc3)c3ccccc3nc-2cc1Nc1ccc(Cl)cc1`, the Potency entry in the test on CP215, in the test on CP217, in the test on CP238, with CP247, with CP250 and in the test with CP252 was “inactive” each time. For the same molecule, the Potency entry with CP256 and in the test with CP262 was “inactive” each time.

Turning to `CCN(CC)CCOc1ccc(-c2nc3cc(Cl)ccc3s2)cc1`, the Potency entry in the test with CP215, with CP217, in the test on CP238, in the test with CP250, in the test on CP252 and with CP256 was “inactive” in each case. Also, the Potency entry with CP262 is “inactive”.

Regarding `CN=C(NC#N)Nc1ccc(C2=NNC(=O)C[C@@H]2C)cc1`, the Potency entry in the test with CP217, with CP237, in the test on CP238, with CP247, in the test on CP250 and in the test on CP252 was “inactive” in each case. Further, the Potency entry in the test on CP256 and in the test with CP260 was “inactive” in each case.

As for `O=C(Nc1cccc(C(F)(F)F)c1)c1cc(Br)cc(Br)c1O`, the values for the Potency in the test with CP215, with CP217 and with CP247 were 12 µM (active), 8.91 µM (active) and 8.91 µM (active), respectively.
